Consider eight molecules from PubChem BioAssay (EPA / NIEHS).

Assay [1] concerns the target human Retinoic Acid Receptor gamma (RARg), RARG (gene 5916) (UniProt P13631). In words: ATG_RARg_TRANS: Attagene TRANS-FACTORIAL HepG2 Assay for human Retinoic Acid Receptor gamma (RARg) (AID 2283009; active = hit-call score of the fitted dose curve at least 0.9, where 1 is the maximum). A digest of the protocol:
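Transient transfection of HepG2 with multi-reporter constructs, then 24 h chemical treatment. Total RNA isolated, reverse-transcribed, PCR-amplified, fluorescently labelled and resolved by capillary electrophoresis; activity scored as mRNA induction versus DMSO.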

The target of assay [2] is human RAR-related Orphan Receptor gamma (RORg), RORC (gene 6097) (UniProt P51449). Briefly: ATG_RORg_TRANS: Attagene TRANS-FACTORIAL HepG2 Assay for human RAR-related Orphan Receptor gamma (RORg) (AID 2283011; active = hit-call score of the fitted dose curve at least 0.9, where 1 is the maximum). A digest of the protocol: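 Readout: reporter transcript induction (RT-PCR, fluorescent primer extension, capillary electrophoresis) after 24 h compound exposure of transiently transfected HepG2 cells carrying a RORg-Gal4 chimera and GAL4-UAS reporters; DMSO served as baseline, with increasing signal fitted.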

The target of assay [3] is human Vitamin D Receptor (VDR), VDR (gene 7421) (UniProt P11473). Briefly: ATG_VDR_TRANS: Attagene TRANS-FACTORIAL HepG2 Assay for human Vitamin D Receptor (VDR) (AID 2283022; active = hit-call score of the fitted dose curve at least 0.9, where 1 is the maximum). An outline of the steps:
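HepG2 cells were transiently transfected with multiple GAL4-UAS reporter units, so signal reflects exogenous chimeric receptor-Gal4 activity. After 24 h compound exposure, reporter mRNA was measured by RT-PCR, fluorescent labelling and capillary electrophoresis, fitted for gain of signal versus DMSO.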

Assay [4] has as its target Retinoic acid receptor RXR-alpha (Homo sapiens) (UniProt P19793). Briefly: ATG_RXRa_TRANS: Attagene TRANS-FACTORIAL HepG2 Assay for human Retinoid X Receptor alpha (RXRa) (AID 2283012; active = hit-call score of the fitted dose curve at least 0.9, where 1 is the maximum). A digest of the protocol:
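Transient transfection of human HepG2 with multiple GAL4-UAS reporter constructs; 24 h compound exposure; total RNA isolated, reverse-transcribed, PCR-amplified, 6-FAM labelled, HpaI-cut, resolved by capillary electrophoresis. Positive-direction fit versus DMSO.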

The target in assay [5] is human Retinoid X Receptor beta (RXRb), RXRB (gene 6257) (UniProt P28702). Briefly: ATG_RXRb_TRANS: Attagene TRANS-FACTORIAL HepG2 Assay for human Retinoid X Receptor beta (RXRb) (AID 2283013; active = hit-call score of the fitted dose curve at least 0.9, where 1 is the maximum). A digest of the protocol:
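Transfect HepG2 with GAL4-UAS multi-reporter constructs (chimeric NR-Gal4, TRANS format); dose compound 24 h; isolate RNA, RT-PCR, FAM primer extension, HpaI digest; quantify by capillary electrophoresis; positive direction vs DMSO.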

Assay [6] addresses human Thyroid Receptor alpha (THRa1), THRA (gene 7067) (UniProt P10827). In words: ATG_THRa1_TRANS: Attagene TRANS-FACTORIAL HepG2 Assay for human Thyroid Receptor alpha (THRa1) (AID 2283014; active = hit-call score of the fitted dose curve at least 0.9, where 1 is the maximum). A digest of the protocol: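 HepG2 cells transiently transfected with multiplexed GAL4-UAS reporter units for exogenous chimeric THRa1-Gal4; reporter mRNA measured 24 h after dosing by RT-PCR, 6-FAM labelling, HpaI digestion and capillary electrophoresis. Gain-of-signal fitted versus DMSO baseline.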

Read-out in assay [7]: E-selectin (Homo sapiens) (UniProt P16581)
In words: BSK_3C_Eselectin: BioMAP Diversity Plus: 3C Assay for Eselectin Biomarker Activity (AID 2283015).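 As to outcome: cell surface E-selectin protein quantified by ELISA 24 h after dosing.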 The note with it: primary human endothelial cells (HUVEC); actives raise or lower the signal. An outline of the steps: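 Primary human umbilical vein endothelial cells (3C system) were dosed with chemical and cell-surface E-selectin measured by ELISA 24 h later. Bidirectional curve fitting used DMSO as negative control and baseline.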

Read-out in assay [8]: Interleukin-1 alpha (IL1a), IL1A (gene 3552)
Briefly: BSK_BE3C_IL1a: BioMAP Diversity Plus: BE3C Assay for Interleukin-1 alpha (IL1a) Biomarker Activity (AID 2283016). The note with it: primary human bronchial epithelial cells; actives raise or lower the signal. A digest of the protocol: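 BE3C primary human bronchial epithelium; cpd 24 h; IL-1a by ELISA; bidirectional fit vs DMSO; parallel SRB (0.1% SRB, 10% TCA fix, 560 nm) for cytotoxicity.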

Read-out in assay [9]: Monocyte Chemoattractant Protein-1 (MCP1), CCL2 (gene 6347)
Briefly: BSK_3C_MCP1: BioMAP Diversity Plus: 3C Assay for Monocyte Chemoattractant Protein-1 (MCP1) Biomarker Activity (AID 2283017). The settings on record: primary human endothelial cells (HUVEC); actives raise or lower the signal. An outline of the steps:
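Primary human umbilical vein endothelial cells (3C system) were exposed to test chemical for 24 h, after which MCP-1 was quantified by ELISA. Activity was fitted bidirectionally against DMSO as negative control and baseline.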

Read-out in assay [10]: Human Leukocyte Antigen - DR isotype (HLADR), HLA-DRA (gene 3122)
In words: BSK_3C_HLADR: BioMAP Diversity Plus: 3C Assay for Human Leukocyte Antigen - DR isotype (HLADR) Biomarker Activity (AID 2283019).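 As to outcome: ELISA of cell-surface HLA-DR on HUVEC 24 h after dosing.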 The note with it: primary human endothelial cells (HUVEC); actives raise or lower the signal. A digest of the protocol:
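Primary human umbilical vein endothelial cells (3C system) were dosed with compound and cell-surface HLA-DR was quantified by ELISA at 24 h. Activity was fitted bidirectionally against DMSO as negative control and baseline.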

Read-out in assay [11]: Interleukin-8 (IL8), CXCL8 (gene 3576)
Briefly: BSK_3C_IL8: BioMAP Diversity Plus: 3C Assay for Interleukin-8 (IL8) Biomarker Activity (AID 2283020). The settings on record: primary human endothelial cells (HUVEC); actives raise or lower the signal. A digest of the protocol: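 ELISA read-out of IL-8 from human umbilical vein endothelium, measured 24 h after chemical dosing. Activity is expressed relative to DMSO negative control, with both increases and decreases fitted.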

Read-out in assay [12]: Monokine induced gamma interferon (MIG), CXCL9 (gene 4283)
In words: BSK_3C_MIG: BioMAP Diversity Plus: 3C Assay for Monokine induced gamma interferon (MIG) Biomarker Activity (AID 2283021).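 As to AC50: MIG protein level measured by immunoassay in the treated endothelial cultures.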 The settings on record: primary human endothelial cells (HUVEC); actives raise or lower the signal. An outline of the steps: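 Read-out is ELISA detection of MIG on human umbilical vein endothelial cells, taken 24 h after dosing. Gain or loss of signal was scored relative to DMSO controls using bidirectional curve fitting.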

Read-out in assay [13]: Matrix Metallopeptidase 1 (MMP1), MMP1 (gene 4312)
Briefly: BSK_BE3C_MMP1: BioMAP Diversity Plus: BE3C Assay for Matrix Metallopeptidase 1 (MMP1) Biomarker Activity (AID 2283024). The settings on record: primary human bronchial epithelial cells; actives raise or lower the signal. A digest of the protocol:
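Human bronchial epithelial cells (BE3C system) exposed to compound for 24 h; MMP1 then quantified by ELISA. Activity was fitted in both directions relative to DMSO.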

Assay [14] is described as follows: BSK_3C_Vis: BioMAP Diversity Plus: 3C Assay for Morphology Visualization (AID 2283025).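 Also: fitted both ways so gain or loss versus DMSO counts.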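 As to AC50: light microscopy image of cell morphology used as background control.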 The settings on record: primary human endothelial cells (HUVEC). A digest of the protocol:
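Chemicals were added to primary human umbilical vein endothelium, cells were incubated 24 h, and morphology was then visualized by light microscopy. Gain or loss of signal was fitted bidirectionally relative to DMSO.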

Read-out in assay [15]: Pselectin, SELP (gene 6403)
In words: BSK_4H_Pselectin: BioMAP Diversity Plus: 4H Assay for Pselectin Biomarker Activity (AID 2283026). The note with it: primary human endothelial cells (HUVEC); actives raise or lower the signal. A digest of the protocol:
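ELISA read-out of P-selectin on human umbilical vein endothelium after 24 h of dosing. Values derive from bidirectional fitting relative to DMSO. Parallel SRB protein staining flagged overt cytotoxicity.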

Assay [16] is described as follows: BSK_4H_SRB: Viability Assessment in the BioMAP Diversity Plus: 4H Assay (AID 2283027).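 Also: cells exposed to compound for 24 h before staining.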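 As to AC50: curves fitted both ways versus DMSO so AC50 may be loss or gain.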 The note with it: primary human endothelial cells (HUVEC). A digest of the protocol: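 Human umbilical vein endothelial cells, 24 h after chemical dosing; total protein measured by 0.1% sulforhodamine B staining after 10% TCA fixation, read at 560 nm. Bidirectional fitting against DMSO.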

A short description of assay [17]: BSK_BE3C_SRB: Viability Assessment in the BioMAP Diversity Plus: BE3C Assay (AID 2283028).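 As to AC50: fitted both ways so AC50 may mark signal gain or loss versus DMSO.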 The note with it: primary human bronchial epithelial cells. A digest of the protocol: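 Human primary bronchial epithelial cells were exposed to test chemicals for 24 h. Total protein in parallel cultures was then measured by staining with 0.1% sulforhodamine B after 10% TCA fixation, with absorbance read at 560 nm. Activity was fitted bidirectionally against DMSO.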

Read-out in assay [18]: Thrombomodulin, THBD (gene 7056)
In words: BSK_3C_Thrombomodulin: BioMAP Diversity Plus: 3C Assay for Thrombomodulin Biomarker Activity (AID 2283029). The note with it: primary human endothelial cells (HUVEC); actives raise or lower the signal. An outline of the steps:
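Read-out is ELISA of thrombomodulin on human umbilical vein endothelium 24 h after chemical dosing. Gain or loss of signal is scored relative to DMSO. Overt cytotoxicity is checked in parallel cultures by sulforhodamine B staining.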

Read-out in assay [19]: Monocyte Chemoattractant Protein-1 (MCP1), CCL2 (gene 6347)
Briefly: BSK_4H_MCP1: BioMAP Diversity Plus: 4H Assay for Monocyte Chemoattractant Protein-1 (MCP1) Biomarker Activity (AID 2283018). The settings on record: primary human endothelial cells (HUVEC); actives raise or lower the signal. An outline of the steps:
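ELISA read-out of MCP-1 from human vascular endothelial primary cells taken at 24 hours after compound exposure. Activity was fitted in both directions relative to DMSO, which served as negative control.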

Assay [20] in a line: BSK_3C_SRB: Viability Assessment in the BioMAP Diversity Plus: 3C Assay (AID 2283023).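 Also: fitted both ways against DMSO so a hit may be signal rise or drop.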 The settings on record: primary human endothelial cells (HUVEC). A digest of the protocol: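 Primary human umbilical vein endothelial cells in the 3C system were read 24 h after compound dosing. Total protein was stained with 0.1% sulforhodamine B after 10% TCA fixation and read at 560 nm, with bidirectional fitting against DMSO as baseline.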

Results filed as inconclusive are left out. Active and inactive are the calls of the source. The calls were made as follows, unless noted: active = hit-call score of the fitted dose curve at least 0.9, where 1 is the maximum; inactive = score below 0.9.

human Thyroid Receptor alpha (THRa1), THRA (gene 7067), sequence (P10827 whole entry, looked up, the tested form may be a part): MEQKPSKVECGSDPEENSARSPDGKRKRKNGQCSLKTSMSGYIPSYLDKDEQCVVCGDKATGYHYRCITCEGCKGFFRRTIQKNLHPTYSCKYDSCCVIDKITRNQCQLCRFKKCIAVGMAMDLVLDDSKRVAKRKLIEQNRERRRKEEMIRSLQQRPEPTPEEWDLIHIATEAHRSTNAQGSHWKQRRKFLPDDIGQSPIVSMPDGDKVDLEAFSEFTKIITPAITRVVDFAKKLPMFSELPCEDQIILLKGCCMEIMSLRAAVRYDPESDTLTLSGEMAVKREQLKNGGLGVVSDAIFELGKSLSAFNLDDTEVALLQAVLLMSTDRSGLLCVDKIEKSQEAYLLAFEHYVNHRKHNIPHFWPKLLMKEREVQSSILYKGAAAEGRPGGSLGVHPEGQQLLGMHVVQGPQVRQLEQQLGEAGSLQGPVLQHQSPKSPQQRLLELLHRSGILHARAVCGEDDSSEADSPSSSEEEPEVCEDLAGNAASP
human Vitamin D Receptor (VDR), VDR (gene 7421), sequence (P11473 whole entry, looked up, the tested form may be a part): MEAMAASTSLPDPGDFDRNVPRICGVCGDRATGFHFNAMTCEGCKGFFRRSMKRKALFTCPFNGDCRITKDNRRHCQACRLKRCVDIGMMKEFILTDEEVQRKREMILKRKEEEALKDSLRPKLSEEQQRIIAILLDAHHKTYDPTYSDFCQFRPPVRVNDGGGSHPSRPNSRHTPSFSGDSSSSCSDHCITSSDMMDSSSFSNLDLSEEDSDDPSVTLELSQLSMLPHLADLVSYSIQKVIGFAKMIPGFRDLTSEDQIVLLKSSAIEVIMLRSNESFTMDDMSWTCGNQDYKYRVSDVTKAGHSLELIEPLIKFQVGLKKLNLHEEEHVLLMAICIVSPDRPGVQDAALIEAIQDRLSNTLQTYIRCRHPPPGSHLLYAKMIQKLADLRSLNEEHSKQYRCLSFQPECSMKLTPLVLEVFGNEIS
Retinoic acid receptor RXR-alpha (Homo sapiens), sequence (P19793 whole entry, looked up, the tested form may be a part): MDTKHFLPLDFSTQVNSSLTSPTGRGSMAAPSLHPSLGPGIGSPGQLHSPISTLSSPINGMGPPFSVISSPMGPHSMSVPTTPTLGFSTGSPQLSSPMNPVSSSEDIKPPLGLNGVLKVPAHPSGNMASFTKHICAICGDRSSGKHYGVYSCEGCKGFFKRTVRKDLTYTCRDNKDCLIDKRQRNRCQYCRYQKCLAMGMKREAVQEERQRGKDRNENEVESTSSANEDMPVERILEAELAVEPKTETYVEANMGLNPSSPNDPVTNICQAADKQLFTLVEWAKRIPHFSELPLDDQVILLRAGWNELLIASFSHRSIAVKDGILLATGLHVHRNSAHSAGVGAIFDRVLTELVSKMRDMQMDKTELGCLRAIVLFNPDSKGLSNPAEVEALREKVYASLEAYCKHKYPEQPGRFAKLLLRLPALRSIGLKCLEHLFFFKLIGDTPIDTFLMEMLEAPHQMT
human Retinoic Acid Receptor gamma (RARg), RARG (gene 5916), sequence (P13631 whole entry, looked up): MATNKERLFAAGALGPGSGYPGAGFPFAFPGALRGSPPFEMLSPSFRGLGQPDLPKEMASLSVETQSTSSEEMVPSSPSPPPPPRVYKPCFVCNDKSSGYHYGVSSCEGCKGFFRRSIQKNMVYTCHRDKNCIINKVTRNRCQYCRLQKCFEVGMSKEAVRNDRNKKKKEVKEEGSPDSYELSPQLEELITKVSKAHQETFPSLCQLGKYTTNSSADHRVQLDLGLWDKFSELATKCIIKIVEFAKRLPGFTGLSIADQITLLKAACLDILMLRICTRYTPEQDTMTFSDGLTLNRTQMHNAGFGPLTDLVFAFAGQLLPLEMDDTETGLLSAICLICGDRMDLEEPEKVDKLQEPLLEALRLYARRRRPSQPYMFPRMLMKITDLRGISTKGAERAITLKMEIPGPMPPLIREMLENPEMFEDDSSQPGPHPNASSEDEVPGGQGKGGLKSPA
human Retinoid X Receptor beta (RXRb), RXRB (gene 6257), sequence (P28702 whole entry, looked up, the tested form may be a part): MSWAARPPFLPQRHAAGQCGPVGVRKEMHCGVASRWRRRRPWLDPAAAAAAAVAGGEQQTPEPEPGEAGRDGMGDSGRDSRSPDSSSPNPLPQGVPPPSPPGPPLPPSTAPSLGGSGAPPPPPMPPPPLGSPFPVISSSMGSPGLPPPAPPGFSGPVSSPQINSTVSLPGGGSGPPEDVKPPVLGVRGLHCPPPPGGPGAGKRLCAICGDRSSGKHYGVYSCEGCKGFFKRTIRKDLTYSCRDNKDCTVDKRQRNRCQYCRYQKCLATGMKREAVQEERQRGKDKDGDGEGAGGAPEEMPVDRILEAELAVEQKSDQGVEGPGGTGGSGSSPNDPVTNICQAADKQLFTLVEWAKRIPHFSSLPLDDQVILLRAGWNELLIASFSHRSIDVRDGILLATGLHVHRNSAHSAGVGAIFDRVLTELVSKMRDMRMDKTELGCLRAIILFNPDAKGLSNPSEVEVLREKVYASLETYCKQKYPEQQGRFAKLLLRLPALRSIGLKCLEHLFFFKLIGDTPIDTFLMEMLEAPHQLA
E-selectin (Homo sapiens), sequence (P16581 whole entry, looked up): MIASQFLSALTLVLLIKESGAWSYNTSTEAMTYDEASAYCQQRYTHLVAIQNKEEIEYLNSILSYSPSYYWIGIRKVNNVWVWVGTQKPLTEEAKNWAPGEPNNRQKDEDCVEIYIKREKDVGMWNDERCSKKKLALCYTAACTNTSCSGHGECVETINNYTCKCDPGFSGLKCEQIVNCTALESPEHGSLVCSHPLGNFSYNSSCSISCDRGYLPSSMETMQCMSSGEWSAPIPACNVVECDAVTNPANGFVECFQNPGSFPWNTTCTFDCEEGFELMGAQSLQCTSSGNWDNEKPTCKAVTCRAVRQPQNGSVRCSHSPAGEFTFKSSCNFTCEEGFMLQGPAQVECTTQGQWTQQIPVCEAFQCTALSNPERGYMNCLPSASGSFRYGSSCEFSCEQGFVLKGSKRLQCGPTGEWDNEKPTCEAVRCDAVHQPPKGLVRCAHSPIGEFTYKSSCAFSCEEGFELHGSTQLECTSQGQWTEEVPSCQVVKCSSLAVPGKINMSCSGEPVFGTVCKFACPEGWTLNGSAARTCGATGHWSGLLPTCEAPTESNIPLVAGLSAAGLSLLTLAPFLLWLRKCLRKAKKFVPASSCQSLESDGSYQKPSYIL
human RAR-related Orphan Receptor gamma (RORg), RORC (gene 6097), sequence (P51449 whole entry, looked up, the tested form may be a part): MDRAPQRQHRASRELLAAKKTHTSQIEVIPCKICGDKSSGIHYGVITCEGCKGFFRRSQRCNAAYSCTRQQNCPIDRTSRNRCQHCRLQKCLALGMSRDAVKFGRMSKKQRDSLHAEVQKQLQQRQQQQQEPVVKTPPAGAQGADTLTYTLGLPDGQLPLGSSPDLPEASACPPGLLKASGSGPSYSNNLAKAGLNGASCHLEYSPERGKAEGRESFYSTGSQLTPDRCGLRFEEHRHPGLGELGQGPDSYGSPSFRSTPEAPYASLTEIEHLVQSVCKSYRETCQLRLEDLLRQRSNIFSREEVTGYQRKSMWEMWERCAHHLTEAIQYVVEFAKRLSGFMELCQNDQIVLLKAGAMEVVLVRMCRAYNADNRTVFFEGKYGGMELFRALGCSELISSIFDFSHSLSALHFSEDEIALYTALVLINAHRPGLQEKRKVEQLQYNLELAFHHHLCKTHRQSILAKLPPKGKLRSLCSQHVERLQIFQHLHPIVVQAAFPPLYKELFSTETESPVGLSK

Take `CCN(CC)C1CCCCC1`: the call in assay [1], in [2] and in assay [3] was inactive.
As to `O=[N+]([O-])c1ccc(Cl)c(Cl)c1`, the call in [1], in assay [4], in assay [5], in [6], in [7] and in [8] was inactive. Moreover, the outcome in assay [9], in assay [10], in [11], in assay [12], in assay [13] and in assay [14] was inactive. Also, the outcome in assay [15], in assay [16], in assay [17] and in assay [18] was inactive.
For `c1cc2c3c(cccc3c1)CC2`, the result in assay [1], in assay [2], in [5], in assay [6], in [7] and in assay [8] was inactive. The result in assay [9], in [19], in assay [10], in assay [11], in assay [12] and in assay [20] was inactive. The result in assay [13], in assay [14], in [15], in assay [16], in assay [17] and in assay [18] was inactive.
As for `C=CC(=O)OCC(CC)(COC(=O)C=C)COC(=O)C=C`, the call in assay [1], in [4], in [5], in [6], in assay [3] and in assay [18] was inactive. In addition, the AC50 in [7] is 2.37 µM (active); in [8], 5.88 µM (active); in [9], 2.66 µM (active); in [19] it was 1.9 µM (active); in assay [10], 1.38 µM (active); in assay [11], 3.18 µM (active). Moreover, the AC50 is 3.68 µM (active) in [12]; 11.4 µM (active) in assay [13]; 2.98 µM (active) in assay [14]; 2.25 µM (active) in assay [15]; 4.07 µM (active) in assay [16]; 20 µM (active) in assay [17].
As to `Nc1ccc2ccccc2c1`, the outcome in assay [1], in assay [2], in assay [4], in assay [6], in assay [7] and in assay [8] was inactive. In addition, the result in [9], in assay [19], in [10], in assay [11], in assay [12] and in assay [14] was inactive. Further, the result in assay [15], in assay [16], in assay [17] and in assay [18] was inactive. The AC50 in assay [13] was 2.92 µM (active).
In the case of `CCCN(CCC)c1c([N+](=O)[O-])cc(C(C)C)cc1[N+](=O)[O-]`, the result in assay [1], in assay [4], in assay [6], in assay [7], in assay [8] and in [12] was inactive. Also, the molecule was classed as inactive in assay [3], in [13], in assay [14], in [15], in assay [17] and in assay [18]. Also, the AC50 was 17.9 µM (active) in assay [5]; 32 µM (active) in assay [9]; 28.5 µM (active) in assay [10]; 31.2 µM (active) in assay [11]; 28.9 µM (active) in assay [20]; 32.8 µM (active) in assay [16].
With `c1ccc2c(c1)sc1ccccc12`, the call in assay [1], in assay [6], in assay [7], in assay [8], in assay [9] and in assay [19] was inactive. For the same molecule, the result in assay [10], in assay [11], in assay [12], in assay [3], in assay [20] and in [13] was inactive. In addition, the result in [14], in assay [15], in [16], in assay [17] and in assay [18] was inactive.
For `CCNc1nc(Cl)nc(NC(C)(C)C)n1`, the molecule was classed as inactive in assay [1], in [2], in [4], in [6], in assay [7] and in assay [8]. For the same molecule, the outcome in assay [9], in assay [10], in [11], in assay [12], in [3] and in assay [13] was inactive. Also, the outcome in assay [14], in assay [15], in [16], in assay [17] and in assay [18] was inactive. For the same molecule, the AC50 in [5] is 49.1 µM (active).

As a reminder, the AC50 is the midpoint of the concentration-response curve, whichever way the signal moves.
